High-throughput results as filed in PubChem.
Hits are enriched below; roughly 12% of the tested compounds scored in any of these assays.
BAZ2B block – inhibitors of human BAZ2B bromodomain; Q9UIF8; Potency, µM (highest dose often 114 µM), for the others: at the top dose activity change, negative = inhibition, actives largely listed as inhibitors; AlphaScreen BAZ2B-H3K14Ac peptide displacement; AID 504333; 4.4% of 360,000 active; further: on the % scale 0 is the no-effect control and ±100 the full control effect; nearly all actives have a fitted effect of over 60% in size
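Inhibition is scored as reduced AlphaScreen emission. The BAZ2B/b-H3(5-23)K14Ac complex (50 nM each) in PBS pH 7.4, 0.01% Tween-20 meets compound (up to 110 uM) for 30 min at RT before bead addition.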
G9a inh – inhibitors of human histone lysine methyltransferase G9a; Q96KQ7; G9a H3K9 monomethylation, AlphaScreen, 2 h; Potency, µM (doses to about 102 µM), without a hit: at the highest dose activity, negative = inhibition, usual class: inhibitors; 8.8% of 350,000 active; AID 504332; further: on the % scale 0 is the no-effect control and ±100 the full control effect; nearly all actives have a fitted effect of over 75% in size
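Readings reflect AlphaScreen signal from monomethyl-H3K9 antibody detection. HMT at 20 nM; substrate b-H3K9 500 nM; cofactor SAM 20 uM; 2 h RT reaction; compounds tested as titrations in qHTS with 15 min preincubation.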
JMJD2A Tudor – inhibitors of human JMJD2A Tudor domain. O75164. AlphaScreen JMJD2A-Tudor / H3K4me3 peptide binding. Potency, µM (series often up to 114 µM), for inactives: at the highest dose activity change, negative = inhibition, actives largely listed as inhibitors. 4.4% of 390,000 active; further: on the % scale 0 is the no-effect control and ±100 the full control effect; nearly all actives have a fitted effect of over 50% in size
Target sequence (O75164 whole entry, looked up, the tested form may be a part): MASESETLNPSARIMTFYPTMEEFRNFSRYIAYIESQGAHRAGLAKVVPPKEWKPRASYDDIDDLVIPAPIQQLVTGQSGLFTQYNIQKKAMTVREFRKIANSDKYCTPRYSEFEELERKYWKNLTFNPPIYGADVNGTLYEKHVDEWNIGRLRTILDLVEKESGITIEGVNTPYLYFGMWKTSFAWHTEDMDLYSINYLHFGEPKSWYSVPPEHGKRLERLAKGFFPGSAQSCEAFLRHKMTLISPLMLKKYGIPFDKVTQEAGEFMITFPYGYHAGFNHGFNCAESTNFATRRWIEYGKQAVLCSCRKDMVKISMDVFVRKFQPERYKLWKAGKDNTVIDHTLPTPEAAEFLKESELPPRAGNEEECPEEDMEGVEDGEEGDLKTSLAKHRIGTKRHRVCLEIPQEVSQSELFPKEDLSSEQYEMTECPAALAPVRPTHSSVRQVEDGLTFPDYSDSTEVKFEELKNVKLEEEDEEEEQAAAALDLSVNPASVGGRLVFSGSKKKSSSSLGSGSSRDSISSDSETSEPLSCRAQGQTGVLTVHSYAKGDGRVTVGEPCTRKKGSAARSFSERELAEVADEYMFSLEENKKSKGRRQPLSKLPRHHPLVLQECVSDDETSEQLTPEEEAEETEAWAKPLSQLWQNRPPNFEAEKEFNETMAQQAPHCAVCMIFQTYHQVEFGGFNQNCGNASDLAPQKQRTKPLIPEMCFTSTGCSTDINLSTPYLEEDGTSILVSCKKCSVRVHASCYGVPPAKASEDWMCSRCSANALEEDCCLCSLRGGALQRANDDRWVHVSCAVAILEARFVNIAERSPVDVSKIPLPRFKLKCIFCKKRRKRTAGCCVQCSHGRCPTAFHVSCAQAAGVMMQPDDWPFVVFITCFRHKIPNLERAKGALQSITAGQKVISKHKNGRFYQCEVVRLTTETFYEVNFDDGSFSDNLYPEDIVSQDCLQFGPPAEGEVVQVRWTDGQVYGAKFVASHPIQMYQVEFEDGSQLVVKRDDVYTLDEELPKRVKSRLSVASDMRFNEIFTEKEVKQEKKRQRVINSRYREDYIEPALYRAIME
HP1b binding inh – blocks HP1-beta chromodomain binding to methylated histone tails; AlphaScreen HP1-beta / biotin-H3K9me3 peptide binding; 0.56% of 390,000 active; Potency, µM (series often up to 114 µM), for the others: top-dose activity change, negative = inhibition, hits mostly inhibitors; further: nearly all actives have a fitted effect of over 70% in size
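HP1-beta protein (50 nM final) preincubated 30 min at room temperature with biotinylated H3(1-18)K9me3 peptide (50 nM) in PBS pH 7.4, 0.01% Tween-20, then compound added for 30 min. AlphaScreen streptavidin donor/nickel chelate acceptor beads (10 ug/mL final), 30 min dark, luminescence read.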
Sfp PPTase inh – inhibitors of Bacillus subtilis Sfp phosphopantetheinyl transferase; Biochemical Sfp PPTase activity, qHTS; AID 1490; 3.5% of 310,000 active; Potency, µM, for inactives: largest response in the series, negative = inhibition, hits mostly inhibitors;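 further: the enzyme is Sfp with the accession as filed and its product quenches rhodamine fluorescence; 0% = enzyme reaction without inhibitor and -100% = no enzyme wells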
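Fluorescence-quenching assay with 15 nM Sfp, 5 uM rhodamine-CoA and 12.5 uM BHQ-2-labelled ybbR peptide in pH 7.6 Hepes/MgCl2 buffer. Enzyme was pre-incubated with compound for 15 min at room temperature. Rate was taken from the 30-min fluorescence change (525/598 nm).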
Active calls of the source: *; ? = inconclusive; / = not tested or not shown; ! = a repeat was not active; [ ] = dose if it differs, or a comment. The call rests on the fitted dose curve; in most records, active means well fitted curve in the direction sought with a large enough effect; inconclusive means small, poorly fitted or top-dose-only effect, or another doubt; inactive means no such curve, though single readings can be large; an effect the other way counts as inactive or inconclusive. Potency means the concentration at half of the fitted maximal effect.

SMILES	BAZ2B block	G9a inh	JMJD2A Tudor	HP1b binding inh	Sfp PPTase inh
COC(=O)c1sccc1NC(=O)/C=C/c1c(Cl)cccc1Cl	8%	13%[12.7 µM]	4%	28%	40µM*
O=C(Cc1ccccc1)NNS(=O)(=O)c1ccc(F)cc1	-15%	3%	-10%	29%	8%
CN(C)S(=O)(=O)c1cc(NC(=O)CNCCN2CCOCC2)ccc1Cl	50µM*	10µM*	28µM*	26%	?
CN(C)S(=O)(=O)N1CCc2ccc(NC(=O)c3ccc(C(F)(F)F)cc3)cc2C1	-5%	/	-12%	21%	-2%
COc1ccc(-c2cc(C(F)(F)F)nc(SCC(=O)Nc3ccc(O)cc3)n2)cc1OC	-25%	-1%[59 µM]	-19%	23%	/
COc1cc(NC(=O)c2cc3sccc3n2C)cc(OC)c1	?	?	-33%	21%	50µM*
O=C(/C=C/c1ccccc1)c1ccccc1	24%	-11%[59 µM]	143%	126%	?
Cn1nccc1NC(=O)c1nccnc1C(=O)O	?	40µM*	-3%	22%	-22%
Cc1ccc(C(=O)Nc2ccccc2C(=O)O)cc1S(=O)(=O)NC1CCCCC1	56µM*	71µM*	-21%	24%	7%
COc1ccc(S(=O)(=O)N2CCOCC2)cc1NC(=O)C1COc2ccccc2O1 (stereo unspecified)	-1%	-16%[0.501 µM]	-19%	-6%	/
CCOC(=O)C1=C(O)/C(=C/c2ccc(-c3ccccc3C(=O)O)o2)SC1=Nc1ccc(C)cc1	-36%	12%	50µM*	-15%	5%
CN1CCN(S(=O)(=O)c2cccc([N+](=O)[O-])c2)CC1	/	/	-10%	16%	/
C=CCN1CCN(c2nc3ccccc3nc2C#N)CC1	/	26%[59 µM]	/	/	56µM*!
Cc1ccc(/C=C2\SC(=S)N(c3c(C)n(C)n(-c4ccccc4)c3=O)C2=O)cc1	?	/	?	-13%	?
O=C(NC(=S)Nc1ccc(CN2CCOCC2)cc1)c1ccccc1[N+](=O)[O-]	-13%	?	1%	20%	-20%
Cc1sc2nc(SCC(=O)NCc3ccco3)n(-c3ccccc3)c(=O)c2c1C	7%	18%	-13%	19%	8%
OC(CN1CCC(Cc2ccccc2)CC1)c1ccccc1 (stereo unspecified)	5%	-16%	-11%	43%	14%
CC(C)CC(=O)NCc1ccc2[nH]c3c(c2c1)CCCC3	/	40µM*	-32%	4%	6%
Cc1cccc(/N=C/C2=C(O)CC(C)(C)CC2=O)n1	1%	?	-2%	25%	17%
Oc1c(Cl)cc(Cl)c(Cl)c1CN1CCOCC1	/	/	-3%	-1%	/
CC(OC(=O)c1ccc(S(=O)(=O)NCc2ccco2)cc1)C(=O)Nc1ccccc1 (stereo unspecified)	/	/	-1%	11%	/
Cc1nnc(NC(=O)C2CCN(S(=O)(=O)c3cc([N+](=O)[O-])ccc3Cl)CC2)o1	16µM*	?	10µM*	27%	/
COc1cccc(C(c2sc3nc(-c4ccco4)nn3c2O)N2CCCC2)c1 (stereo unspecified)	-21%	14µM*	-18%	18%	/
O=C1Nc2ccccc2OC1CC(=O)N1CCN(c2cccc(C(F)(F)F)c2)CC1 (stereo unspecified)	-3%	35µM*	-24%	29%	-16%
O=C1c2ccccc2C(=O)N1CC#CCN1CCN(C(c2ccccc2)c2ccccc2)CC1	50µM*	?	?	-6%	-18%
SMILES	BAZ2B block	G9a inh	JMJD2A Tudor	HP1b binding inh	Sfp PPTase inh
COC(=O)c1ccc2c(c1O)C(=O)c1ccccc1C2=O	?	13µM*	?	-18%	?
COc1ccc(S(=O)(=O)N2N=C(c3cccc(NS(C)(=O)=O)c3)CC2c2ccco2)cc1 (stereo unspecified)	-30%	45µM*	3%	66%	-24%
C/C(=N\Nc1nc2ccccc2nc1C)c1ccccc1O	-13%	22µM*	-21%	-8%	14%
Cc1ccc(C(=O)NCCc2nnc3ccc(SCC(=O)N4CCCCC4)nn23)cc1	-11%	/	-11%	29%	0%
CC(=O)OCC1OC(c2cc(C)cc(C)c2)C=CC1OC(C)=O (stereo unspecified)	/	/	/	/	10%
O=C(O)c1cccc(-n2cccc2/C=C2/NC(=O)N(Cc3ccccc3F)C2=O)c1	50µM*	45µM*	-17%[11.4 µM]	-26%	50µM*
Cc1[nH]c2ccc(OCc3ccccc3)cc2c1CCN1C(=O)OC(C)(C)C1(C)O (stereo unspecified)	?	79µM*	?	-10%	-5%
S=c1[nH]nc(-c2ccc(Cl)cc2)n1/N=C/C=C/c1ccco1	?	/	56µM*	?	56µM*
Cc1cc(=O)[nH]c(NN=C2CCCCC2C)n1 (stereo unspecified)	/	/	0.89µM*	-24%	/
Cc1ccc(C)c(S(=O)(=O)N2CCN(C(=O)c3ccccn3)CC2)c1	-5%	12%[12.7 µM]	1%	50%	/
CN(Cc1cc(=O)n2ccsc2n1)Cc1nc2ccccc2c(=O)[nH]1	/	?	-15%	40%	4.5µM*
Cc1cc(C)nc(/N=C2\NC(=O)CC(C(=O)O)N2c2ccc(C)c(C)c2)n1 (stereo unspecified)	-10%	-38%	13µM*	-2%	5%
Cc1ccc(C)c(-n2cc(CNCCc3cnccn3)c(-c3ccccc3)n2)c1	-20%	0%	-8%	31%	1%
N=C1/C(=C\c2ccc(-c3ccc(C(=O)O)cc3)o2)C(=O)N=C2SC=C(c3ccccc3)N12	4.5µM*	/	14µM*	16µM*	32µM*
O=C1/C(=C/c2ccc([N+](=O)[O-])cc2)C=C(c2ccccc2)N1c1ccc(O)cc1	10µM*	?	?	?	-4%
Oc1cc2c(cc1O)[C@@H]1c3ccc(O)c(O)c3OC[C@]1(O)C2	/	/	/	/	32µM*
CC[C@H](C)[C@H](NC(=O)CNC(=O)[C@H](CC(C)C)NC(=O)[C@H](CC(C)C)NC(=O)[C@H](CCC(N)=O)NC(=O)[C@H](CCC(N)=O)NC(=O)[C@H](CC(=O)O)NC(=O)[C@H](CCCCN)NC(=O)[C@H](CC(C)C)NC(=O)[C@H](Cc1ccc(O)cc1)NC(=O)[C@H](CCCNC(=N)N)NC(=O)[C@H](CCC(=O)O)NC(=O)[C@@H](NC(=O)[C@H](C)NC(=O)[C@H](CC(C)C)NC(=O)[C@@H](NC(=O)[C@@H](N)CCCNC(=N)N)[C@@H](C)CC)C(C)C)C(=O)N[C@@H](Cc1c[nH]c2ccccc12)C(=O)NCC(=O)N[C@@H](CS)C(=O)N[C@@H](CO)C(=O)O	/	/	/	/	-4%
O=C(COC(=O)c1cccc(S(=O)(=O)N2CCc3ccccc3C2)c1)NCc1ccco1	50µM*	?	4%	26%	?
Cc1ccccc1-c1cc(C(=O)N2CCCC2)c2ccccc2n1	-20%	40µM*	-12%	8%	-5%
CC1(C(=O)OCC(=O)Nc2cc(S(=O)(=O)N3CCOCC3)ccc2Cl)CC1(Cl)Cl (stereo unspecified)	/	/	-5%	53%	/
